Assay results published in PubChem BioAssay.
The source made the active and inactive calls.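 How the source made its calls, unless noted: active means inhibition at or above 50% at 10 µM; inactive means inhibition below 50%.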

Experiments:
[1] = inhibitors of TNFa-induced NFkB p65 translocation, primary screen, imaging, HUVEC, MLSMR starter and 10KST1 sets (AID 438;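 active means inhibition above 20% together with a positive visual image hit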;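 further: compound added about 3h40 before a 20 min TNFalpha stimulation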;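 on inhibition: signal is the nuclear over cytoplasmic p65 intensity ratio per well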); details: HUVEC TNFa-induced p65 nuclear translocation; cell count: measured here: nuclei count (cytotoxicity indicator), at 2.08 µM; inhibition: at 2 µM, stronger effect = higher value, 0% TNFa-plus-vehicle, 100% no-TNFa wells
[2] = inhibitors of mutant huntingtin aggregation, primary screen, imaging, exon1htt(103Q)mCFP cells, high-content imaging (AID 483;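 active means visual image review flags a hit and inhibition of aggregation exceeds 20%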;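 further: compound exposure lasted 3 days before fixation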;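 on nuclei count: percent of the per-plate median nuclei count of sample wells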); details: exon1htt(103Q)mCFP cell line, aggregate imaging, at 2 µM; inhibition of aggregation: stronger effect = higher value; nuclei count: measured here: cell count, toxicity
[3] = inhibitors of E-selectin induction by TNFa, primary screen, imaging, HUVEC, immunofluorescence, MLSMR starter and 10KST1 sets (AID 487;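 active means visually confirmed hit in the image check and inhibition above 20%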;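 on inhibition: signal is fraction of cell area covered by stained E-selectin grains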;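 on nuclei count: 100% = median nuclei count of all wells on the same plate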); details: HUVEC TNFalpha-induced E-selectin immunofluorescence imaging, at 2 µM; inhibition: stronger effect = higher value; nuclei count: measured here: cell number, toxicity
[4] = molecular target: Voltage-gated potassium channel subunit beta-2 (Rattus norvegicus) (UniProt P62483); experiment: KvBeta enzyme negative modulators, primary screen, biochemical, NADPH fluorescence (AID 622;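 active means fluorescence slope higher than the sample average by over 3 SD, cut at about -0.22 in these data, passing the limit was not always enough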;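 further: slope of raw intensity against log time taken from 70 to 1610 s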); details: recombinant KvBeta, 4-cyanobenzaldehyde reduction, at 10 µM, stronger effect = higher value
Chain of Voltage-gated potassium channel subunit beta-2 (Rattus norvegicus) (P62483 whole entry, looked up): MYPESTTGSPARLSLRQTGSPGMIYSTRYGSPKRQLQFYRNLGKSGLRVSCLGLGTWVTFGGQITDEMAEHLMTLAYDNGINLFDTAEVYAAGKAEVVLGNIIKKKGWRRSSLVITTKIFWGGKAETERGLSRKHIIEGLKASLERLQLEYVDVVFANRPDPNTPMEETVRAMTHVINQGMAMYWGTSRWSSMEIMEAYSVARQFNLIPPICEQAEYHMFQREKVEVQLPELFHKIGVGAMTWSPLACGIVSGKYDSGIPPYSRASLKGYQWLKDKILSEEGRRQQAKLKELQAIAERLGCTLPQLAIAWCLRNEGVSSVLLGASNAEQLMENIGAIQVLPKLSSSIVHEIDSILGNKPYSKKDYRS

[5] = molecular target: Voltage-gated potassium channel subunit beta-2 (Rattus norvegicus) (UniProt P62483); experiment: KvBeta positive modulators, primary screen, biochemical, NADPH fluorescence (AID 623;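 active means NADPH fluorescence slope more negative than the mean of all samples by about 3 SD, 99.7% confidence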;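 further: fluorescence intensity change per second fitted from 20 to 320 s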); details: Recombinant KvBeta, NADPH fluorescence decrease slope, 10 min; at 10 µM; stronger effect = lower value
[6] = molecular target: Alpha-2C adrenergic receptor (Homo sapiens) (UniProt P18825); experiment: modulators of alpha2C/GIRK thallium flux, primary screen, cell-based, HEK293 alpha2C/GIRK1/2 (AID 624;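 active means fluorescence slope after compound addition differing from the mean of all screened samples at 99.7% confidence, in either direction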;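 further: slope of fluorescence ratio to pre-addition baseline per second over 15 to 24 s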); details: thallium flux BTC fluorescence, at 10 µM, actives lie on both sides
Chain of Alpha-2C adrenergic receptor (Homo sapiens) (P18825 whole entry, looked up): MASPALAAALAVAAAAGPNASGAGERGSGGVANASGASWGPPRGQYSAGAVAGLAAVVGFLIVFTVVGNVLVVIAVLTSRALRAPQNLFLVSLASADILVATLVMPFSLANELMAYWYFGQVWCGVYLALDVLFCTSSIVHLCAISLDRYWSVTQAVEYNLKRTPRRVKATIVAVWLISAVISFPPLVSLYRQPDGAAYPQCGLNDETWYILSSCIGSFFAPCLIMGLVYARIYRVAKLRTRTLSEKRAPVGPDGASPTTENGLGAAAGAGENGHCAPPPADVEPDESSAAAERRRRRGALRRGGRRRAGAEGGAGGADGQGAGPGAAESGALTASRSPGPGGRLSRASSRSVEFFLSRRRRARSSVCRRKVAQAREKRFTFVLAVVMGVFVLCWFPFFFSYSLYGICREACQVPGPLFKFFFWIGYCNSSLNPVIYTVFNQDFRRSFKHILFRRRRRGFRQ

[7] = inhibitors of Sendai virus-induced IRF3 signaling, primary screen, TLR/RLR signaling modifier project, cell-based, Sendai virus stimulus, luciferase, 10K MLSCN set (AID 602276); details: HEK293 RL24 IRF3 luciferase reporter, at 10 µM, stronger effect = higher value;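 further: firefly luciferase from ISG56 promoter only with Renilla not read in this screen; 0% = Sendai virus plus DMSO and 100% = medium plus DMSO without virus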
[8] = inhibitors of poly I:C-induced TLR3 signaling, primary screen, cell-based, poly I:C stimulus, luciferase, 10K MLSCN set (AID 602277;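 active means inhibition of the reporter signal at or above 50%; inactive means inhibition below 50%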); details: HEK293-TLR3 RL24 IRF3 luciferase reporter, at 10 µM, stronger effect = higher value

## Cc1cc(C)cc(NC(=O)C2CCCN(c3nccc(C)n3)C2)c1 (centres undefined)
[1]
  cell count: 373
  inhibition: -6% (inactive)
[2]
  inhibition of aggregation: -20.4% (inactive)
  nuclei count: 115%
[3]
  inhibition: -57.3% (inactive)
  nuclei count: 117%
[4]
  fluorescence slope: -0.463 (inactive)
[5]
  NADPH fluorescence slope: -8.4e-05 (inactive)
[6]
  slope: 0.00586 (inactive)
[7]
  inhibition: 9.71% (inactive)
[8]
  inhibition: 18.5% (inactive)

## Cc1ccc(-c2nnn(CC(=O)N(Cc3cccs3)C(C(=O)NC(C)(C)C)c3ccc(C)o3)n2)o1 (centres undefined)
[1]
  cell count: 675
  inhibition: -4% (inactive)
[2]
  inhibition of aggregation: -2.3% (inactive)
  nuclei count: 136%
[3]
  inhibition: -20.1% (inactive)
  nuclei count: 137%
[4]
  fluorescence slope: -0.361 (inactive)
[5]
  NADPH fluorescence slope: -2.9e-05 (inactive)
[6]
  slope: 0.00454 (inactive)
[7]
  inhibition: 16.3% (inactive)
[8]
  inhibition: 20.6% (inactive)

## Cc1c(C(=O)NC2CCCc3ccccc32)oc2ccc(S(=O)(=O)N3CCOCC3)cc12 (centres undefined)
[1]
  cell count: 500
  inhibition: -3% (inactive)
[2]
  inhibition of aggregation: 27.1% (inactive)
  nuclei count: 76.4%
[3]
  inhibition: -32.9% (inactive)
  nuclei count: 110%
[4]
  fluorescence slope: -0.489 (inactive)
[5]
  NADPH fluorescence slope: -6.3e-05 (inactive)
[6]
  slope: 0.0079 (inactive)
[7]
  inhibition: 17.5% (inactive)
[8]
  inhibition: 14.6% (inactive)

## CC(NS(=O)(=O)c1ccc(F)cc1)C(c1cccs1)N1CCN(C)CC1 (centres undefined)
[1]
  cell count: 390
  inhibition: -3.7% (inactive)
[2]
  inhibition of aggregation: -11.1% (inactive)
  nuclei count: 104%
[3]
  inhibition: -0.8% (inactive)
  nuclei count: 105%
[4]
  fluorescence slope: -0.38 (inactive)
[5]
  NADPH fluorescence slope: -5.1e-05 (inactive)
[6]
  slope: 0.00473 (inactive)
[7]
  inhibition: 0.176% (inactive)
[8]
  inhibition: 33% (inactive)

## CCCC(CCC)C(=O)NCCN1CCOCC1
[1]
  cell count: 412
  inhibition: -2% (inactive)
[2]
  inhibition of aggregation: 6.3% (inactive)
  nuclei count: 97%
[3]
  inhibition: -22.1% (inactive)
  nuclei count: 90.6%
[4]
  fluorescence slope: -0.494 (inactive)
[5]
  NADPH fluorescence slope: -3.5e-05 (inactive)
[6]
  slope: 0.0054 (inactive)
[7]
  inhibition: 11% (inactive)
[8]
  inhibition: 28.6% (inactive)

## C/C(=N\O)C(C)/[N+]([O-])=C/c1nc(C)c(C)n1O (centres undefined)
[1]
  cell count: 611
  inhibition: 0.2% (inactive)
[2]
  inhibition of aggregation: 12% (inactive)
  nuclei count: 106%
[3]
  inhibition: 5.3% (inactive)
  nuclei count: 98.3%
[4]
  fluorescence slope: -0.492 (inactive)
[5]
  NADPH fluorescence slope: -7.2e-05 (inactive)
[6]
  slope: 0.00463 (inactive)
[7]
  inhibition: 15.5% (inactive)
[8]
  inhibition: 20.8% (inactive)

## CC1C(=O)C(C)C(c2cccs2)NC1c1cccs1 (centres undefined)
[1]
  cell count: 295
  inhibition: -1.4% (inactive)
[2]
  inhibition of aggregation: 10.2% (inactive)
  nuclei count: 68.6%
[3]
  inhibition: 13.7% (inactive)
  nuclei count: 87.4%
[4]
  fluorescence slope: -0.501 (inactive)
[5]
  NADPH fluorescence slope: 9.3e-06 (inactive)
[6]
  slope: 0.00548 (inactive)
[7]
  inhibition: 3.78% (inactive)
[8]
  inhibition: 3.34% (inactive)

## COc1ccc(C2CC(=O)C(C=NCCCN3CCOCC3)=C(O)C2)cc1 (centres undefined)
[1]
  cell count: 392
  inhibition: -4.9% (inactive)
[2]
  inhibition of aggregation: 14% (inactive)
  nuclei count: 80.7%
[3]
  inhibition: 3% (inactive)
  nuclei count: 87.7%
[4]
  fluorescence slope: -0.351 (inactive)
[5]
  NADPH fluorescence slope: -1.5e-05 (inactive)
[6]
  slope: 0.00635 (inactive)
[7]
  inhibition: 14.7% (inactive)
[8]
  inhibition: 32.7% (inactive)

## COC(=O)c1cccc(NC(=O)CSc2nnc(COc3ccccc3)n2C)c1
[1]
  cell count: 671
  inhibition: -5.4% (inactive)
[2]
  inhibition of aggregation: -2.2% (inactive)
  nuclei count: 101%
[3]
  inhibition: -88% (inactive)
  nuclei count: 135%
[4]
  fluorescence slope: -0.436 (inactive)
[5]
  NADPH fluorescence slope: -4.3e-05 (inactive)
[6]
  slope: 0.00598 (inactive)
[7]
  inhibition: 11.9% (inactive)
[8]
  inhibition: 14% (inactive)

## CN(C)c1ccc(C(=O)Nc2nnc(-c3ccc(Cl)cc3)o2)cc1
[1]
  cell count: 671
  inhibition: 1.3% (inactive)
[2]
  inhibition of aggregation: -15.9% (inactive)
  nuclei count: 109%
[3]
  inhibition: -46.6% (inactive)
  nuclei count: 113%
[4]
  fluorescence slope: -0.409 (inactive)
[5]
  NADPH fluorescence slope: -6.1e-05 (inactive)
[6]
  slope: 0.00542 (inactive)
[7]
  inhibition: 13% (inactive)
[8]
  inhibition: 29.7% (inactive)

## CCOC(=O)c1cc2sc(C)cc2n1CC(=O)Nc1cccc(C)c1C
[1]
  cell count: 556
  inhibition: 7.5% (inactive)
[2]
  inhibition of aggregation: 23.7% (inactive)
  nuclei count: 109%
[3]
  inhibition: -44.9% (inactive)
  nuclei count: 116%
[4]
  fluorescence slope: -0.342 (inactive)
[5]
  NADPH fluorescence slope: -3.2e-05 (inactive)
[6]
  slope: 0.00758 (inactive)
[7]
  inhibition: -2.4% (inactive)
[8]
  inhibition: 12.7% (inactive)

## COc1ccc(CCNC(=O)c2cc3sc(Cl)cc3n2C)cc1OC
[1]
  cell count: 611
  inhibition: 4.1% (inactive)
[2]
  inhibition of aggregation: -8.1% (inactive)
  nuclei count: 99.5%
[3]
  inhibition: 2.3% (inactive)
  nuclei count: 89%
[4]
  fluorescence slope: -0.626 (inactive)
[5]
  NADPH fluorescence slope: -4e-05 (inactive)
[6]
  slope: 0.00715 (inactive)
[7]
  inhibition: -15.3% (inactive)
[8]
  inhibition: -18.8% (inactive)

## CC(C)c1cc(C(=O)NCc2ccco2)no1
[1]
  cell count: 788
  inhibition: 3.7% (inactive)
[2]
  inhibition of aggregation: -21.5% (inactive)
  nuclei count: 104%
[3]
  inhibition: -45.3% (inactive)
  nuclei count: 106%
[4]
  fluorescence slope: -0.586 (inactive)
[5]
  NADPH fluorescence slope: -2.6e-05 (inactive)
[6]
  slope: 0.00624 (inactive)
[7]
  inhibition: -22.8% (inactive)
[8]
  inhibition: -50.6% (inactive)

## COCCN(CCOC)Cc1c(C)[nH]c2ccccc2c1=O
[1]
  cell count: 398
  inhibition: 6.8% (inactive)
[2]
  inhibition of aggregation: 12.7% (inactive)
  nuclei count: 93.3%
[3]
  inhibition: 1.8% (inactive)
  nuclei count: 104%
[4]
  fluorescence slope: -0.351 (inactive)
[5]
  NADPH fluorescence slope: -1.7e-05 (inactive)
[6]
  slope: 0.00544 (inactive)
[7]
  inhibition: 3.05% (inactive)
[8]
  inhibition: 24.8% (inactive)
